Whole data set: some 68,000 sequences, median “fluorescence intensity (a.u.)” near 9,100, cut for the highest 2% near 16,000. This is one part of a sample in which the highest values are shown more often than they occur.
target: OsWRKY34 (Oryza sativa, UniProt Q0JBA9 1-250); assay: protein-binding microarray (RPBM); PBS, 2% BSA, 51.3 ng/ul salmon testes DNA, 50 uM zinc acetate, 200 nM TF, 25 C, 1 h; high values mean tight binding; conditions: protein: recombinant; tags: N-terminal polyhistidine and DsRed monomer fusion (pET32a); label: CyDye5-dUTP incorporated in the synthesized complementary strand; 3' TTTTT single-stranded linker to array surface; dsDNA, one strand shown
Method in brief: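 In PBS with 2% BSA, salmon testes DNA and 50 µM zinc acetate, 200 nM protein was incubated on a custom Agilent array at 25 °C for 1 h and then washed off. The array had been made double-stranded by primer extension with Cy5-dUTP and blocked with 2% BSA. The proteins were transcription factors fused N-terminally to polyhistidine and DsRed, expressed in E. coli BL21-CodonPlus and purified on Ni–NTA. The binding signal is per-feature fluorescence intensity (arbitrary units) from an Axon 4000B scanner.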

Chain of OsWRKY34 (Q0JBA9 entry or part of it): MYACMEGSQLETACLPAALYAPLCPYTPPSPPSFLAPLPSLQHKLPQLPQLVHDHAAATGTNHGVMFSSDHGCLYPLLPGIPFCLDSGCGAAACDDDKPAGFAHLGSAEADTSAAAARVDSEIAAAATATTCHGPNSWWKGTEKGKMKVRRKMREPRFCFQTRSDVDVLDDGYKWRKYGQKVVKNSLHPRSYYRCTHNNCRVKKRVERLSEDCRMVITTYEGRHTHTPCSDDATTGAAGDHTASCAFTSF

| Sequence | binding signal |
| --- | --- |
| TCATTTGTCATCCATAAGTTTATATTTTGTACTTTTAGTTCGGAGTCACCTAGTGCAG | 8550 fluorescence intensity (a.u.) |
| TCGTTCCTTCCTGTTGTTTCCTTTTCTTTTCCTTTATTTTCGGAGTCACCTAGTGCAG | 8070 fluorescence intensity (a.u.) |
| GTGGGCTGGGCTTCTTCTTCGTCGTCTCATACCAATCGTGCGGAGTCACCTAGTGCAG | 17100 fluorescence intensity (a.u.) |
| TTTTTATATGTTTGGTTCTTATGAGTTCCTAAGTGTGAAACGGAGTCACCTAGTGCAG | 8230 fluorescence intensity (a.u.) |
| ATCCTCCGCCGCCGCCTCACCTCCTCCGCCACCGCGCTCGCGGAGTCACCTAGTGCAG | 8270 fluorescence intensity (a.u.) |
| ACCTAGTACGTATACACCTCAATCCATTATAAATAGCAACCGGAGTCACCTAGTGCAG | 8280 fluorescence intensity (a.u.) |
| TGACTTTTTCTCACATGTTTGACCATTCGTCTTATTCAAACGGAGTCACCTAGTGCAG | 10900 ± 914 fluorescence intensity (a.u.) |
| ATCACTTTATGCGCACTTTTCTTTGACGCCTTCCACAATTCGGAGTCACCTAGTGCAG | 9560 fluorescence intensity (a.u.) |
| TAACACCGTTGACTTTTTAGCTCATGTTTGACCATTCGTCCGGAGTCACCTAGTGCAG | 27400 fluorescence intensity (a.u.) |
| TCCATGCAGTCTTCTTCTTCTGCAGCCTATGCTGTTAGTCCGGAGTCACCTAGTGCAG | 11700 fluorescence intensity (a.u.) |
| ACATTTTGACTTTTGCCAAAGTCAAACTGCTTTAAGTTTGCGGAGTCACCTAGTGCAG | 11900 fluorescence intensity (a.u.) |
| TATATTTTCTTCTTCGTCACGATCGATGGGATTTTTATTTCGGAGTCACCTAGTGCAG | 9040 fluorescence intensity (a.u.) |
| GGTTCTTTGTTTCCGTTTGCTTTACCATTTTTGTTCCTTTCGGAGTCACCTAGTGCAG | 10000 fluorescence intensity (a.u.) |
| TCCCCGCGGGCATGCCCGTTGCTGCGGGCGCAGCTCAATTCGGAGTCACCTAGTGCAG | 8280 fluorescence intensity (a.u.) |
| AGTTGGGCAGCAGTGGGTTGTGATATACTATGTGAATTATCGGAGTCACCTAGTGCAG | 9100 fluorescence intensity (a.u.) |
| AAGGACCCAGCTGTTCGCCACGTGTGCGTGTTGACTTCCACGGAGTCACCTAGTGCAG | 9780 fluorescence intensity (a.u.) |
| TATATATATATATATATATATATATATATATAAGGTTTGACGGAGTCACCTAGTGCAG | 17300 fluorescence intensity (a.u.) |
| TGTCACATTTTTCGTCGTCTCCATCTTCATCTTCTTGTCGCGGAGTCACCTAGTGCAG | 11200 fluorescence intensity (a.u.) |
| CATTGACTTTTTCTCACATATTTGTCCATTCGTCTTATTACGGAGTCACCTAGTGCAG | 16100 fluorescence intensity (a.u.) |
| CCTTTTGGACGTACGTCGATAGTTGGGTAAATATGAAAAACGGAGTCACCTAGTGCAG | 11400 fluorescence intensity (a.u.) |
| CGCCGCCGCCGCCGCCGCCGCGCTCGCTCGCTCGCTTCTTCGGAGTCACCTAGTGCAG | 10200 fluorescence intensity (a.u.) |
| GTGGTGTAGTGGGAGCGGCCGAGATGGGGCGTCGACGGGGCGGAGTCACCTAGTGCAG | 8770 fluorescence intensity (a.u.) |

| Sequence | binding signal |
| --- | --- |
| GGCCGGGGAGGGAGGGGCGCCGTCGTCCTGCTGCATCCTGCGGAGTCACCTAGTGCAG | 20700 fluorescence intensity (a.u.) |
| GTTTGGGATGTCGCGGGGATTTAGGGGCGGTGGGTGGTTTCGGAGTCACCTAGTGCAG | 39300 fluorescence intensity (a.u.) |
| AGAATGTTATACGGCGCTCGATCTATTATTCCGCACTCTACGGAGTCACCTAGTGCAG | 8130 fluorescence intensity (a.u.) |
| CTAAAAGTCAATCCACGCCACCATCGATCTCTCTATCCAACGGAGTCACCTAGTGCAG | 9440 fluorescence intensity (a.u.) |
| CAAATGGAGGCCCCTTTTAGATACGCTTCCTGTTACTTTCCGGAGTCACCTAGTGCAG | 8710 fluorescence intensity (a.u.) |
| AGCAGAGATTTTTACCACGTGTCTCAACAAATAGCCACATCGGAGTCACCTAGTGCAG | 8050 fluorescence intensity (a.u.) |
| AACCCTAGCTCTTCACAGCTTCCATGGCTCTTCTCTCTCTCGGAGTCACCTAGTGCAG | 12500 fluorescence intensity (a.u.) |
| CCCCATCCATTGCAACGGCAACATACACACACCACCACCACGGAGTCACCTAGTGCAG | 8350 fluorescence intensity (a.u.) |
| GACAGCGTGAATTCGAGGGATTTCTTGGCTGGTTTGGTTGCGGAGTCACCTAGTGCAG | 10100 fluorescence intensity (a.u.) |
| GACAATTACTTAGTCCTCACCTACCGTCGACCTCACACGTCGGAGTCACCTAGTGCAG | 10200 fluorescence intensity (a.u.) |
| CTCCTCGCCTTCTTCTCCATCTCCATCTCGCATCTTCTCTCGGAGTCACCTAGTGCAG | 11400 fluorescence intensity (a.u.) |
| ACATACACTACACACCCTGTTCTTGCAGTACGCCAATTAACGGAGTCACCTAGTGCAG | 9780 fluorescence intensity (a.u.) |
| GCATTCACTCCATCGCACCACTTCATGCCGCAAAATGTTTCGGAGTCACCTAGTGCAG | 9970 fluorescence intensity (a.u.) |
| TATTTTTGACCAGAGGGAGGGTTTTTTTTTTTTTGAGAGACGGAGTCACCTAGTGCAG | 10300 fluorescence intensity (a.u.) |
| GGTCTTGCTAGTTGGCCATGTGAGAGTGAGACCGGGTCTCCGGAGTCACCTAGTGCAG | 50700 fluorescence intensity (a.u.) |
| CCTCACCCTATGCTCCTGTGTTTTGTAGTCTTTCGTAACACGGAGTCACCTAGTGCAG | 8220 fluorescence intensity (a.u.) |
| TTTTTATATACCGGTAAATATCCGCTACCGTATTCGTTCCCGGAGTCACCTAGTGCAG | 10200 fluorescence intensity (a.u.) |
| ACTTCTTGCTGATCTTCTTGGACTGCTTTTGCACCTTCTTCGGAGTCACCTAGTGCAG | 9360 fluorescence intensity (a.u.) |
| TCTTTCTCTCTCTTGCTGCCGTTGAGGGATTTGGGGTGAACGGAGTCACCTAGTGCAG | 10000 fluorescence intensity (a.u.) |
| ATACAATCTACTTGAATCGTTTTTTCTTTACTTTTCAGTTCGGAGTCACCTAGTGCAG | 9840 fluorescence intensity (a.u.) |
| CATCTCCGCCGGCCGCCGTCCTCGCCATCTTCGCCGTCCTCGGAGTCACCTAGTGCAG | 12600 fluorescence intensity (a.u.) |
